The record followed here is the supplement of paper PMC9950053.

Where a name gives a salt, the structure may show the parent alone.

The subject of the assay is Danio rerio larvae (5 dpf). The assay is described as follows: startle (activity period 16 minus period 15, 20-s interval sound) minus DMSO control (percentage points); higher = stronger startle response than DMSO larvae. As to conditions: 10 µM; exposure time: 3 h pre-incubation + 3 h imaging. The procedure: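 Wild-type 5 dpf zebrafish larvae (n=48 per drug, 96-well plates, 28.5 °C) were exposed to Tocris FDA-approved library compounds at 10 µM (0.1% DMSO) for 3 h before and 3 h during imaging. Images were taken every 6 s during visual and acoustic stimuli, and larvae were tracked with Z-LaP Tracker. Each measure is the treated-group mean minus the DMSO control mean (n=844), in percentage points. This mapping covers compounds with 5-character plate codes.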
For `COc1ccc(C(CN(C)C)C2(O)CCCCC2)cc1` (stereo unspecified) [Venlafaxine hydrochloride], the startle was -6.7.
